Shown are actives, neighbours in structure and some others; about 8.5% of the full set was active somewhere.
Coupling enz – counter-screen for Giardia aldolase inhibitors: coupling enzyme system | activity change, negative = inhibition, % at 58.2 µM, hits read low | coupling enzyme system counterscreen, AmpLite Red fluorescence | hit rate 0.67% among 290,000; in the data active = activity change below about -30%
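Compounds tested against the coupling enzymes alone at 57.5 uM final; readout was AmpLite Red fluorescence (525/598 nm) after 20 min at RT.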
KDM4E inh – inhibitors of human JMJD2E histone demethylase | B2RXH2 | JMJD2E catalytic domain, FDH-coupled NADH fluorescence (FDH is formaldehyde dehydrogenase) | Potency, µM (series often up to 57.1 µM), without a hit: at the highest dose activity change, negative = inhibition, usual class: inhibitors | hit rate 1.6% among 230,000;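 also: potency is read from the fitted curve at half-maximal effect; 0% = wells with enzyme and -100% = buffer wells without enzyme; nearly all actives have a fitted effect of over 50% in size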
Target sequence (B2RXH2 1-337 limits assumed): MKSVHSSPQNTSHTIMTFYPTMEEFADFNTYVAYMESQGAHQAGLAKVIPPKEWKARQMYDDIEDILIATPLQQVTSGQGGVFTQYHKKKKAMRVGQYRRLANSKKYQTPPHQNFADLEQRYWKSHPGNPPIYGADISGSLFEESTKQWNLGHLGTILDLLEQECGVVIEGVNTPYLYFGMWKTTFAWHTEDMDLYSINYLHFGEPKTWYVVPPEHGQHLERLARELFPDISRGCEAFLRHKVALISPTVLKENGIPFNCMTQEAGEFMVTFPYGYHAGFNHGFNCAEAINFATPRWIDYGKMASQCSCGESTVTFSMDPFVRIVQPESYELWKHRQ
NPSR antag – blocks cAMP signaling of the human neuropeptide S receptor | CHO-NPSR cells, cAMP TR-FRET, antagonist mode | Potency, µM (top dose mostly 38.3 µM), without a hit: at the top dose activity change, negative = inhibition, hits mostly inhibitors | AID 1461 | hit rate 1% among 220,000 | Q6W5P4; active = well fitted curve in the direction sought with a large enough effect; inconclusive = small, poorly fitted or top-dose-only effect, or another doubt; inactive = no such curve, though single readings can be large; an effect the other way counts as inactive or inconclusive; also: potency is read from the fitted curve at half-maximal effect; nearly all actives have a fitted effect of over 50% in size
GoLoco inh red – blocks human Gai1 binding to RGS12 GoLoco peptide, red readout | P63096 | Gai1:RGS12 GoLoco peptide FP, rhodamine, 10 min | Potency, µM (titrated, usually from 61.6 µM), inactives show at the top dose activity, negative = inhibition, hits mostly inhibitors | hit rate 0.44% among 230,000 | AID 880; active = well fitted inhibition curve with a large enough effect, not every such curve was filed as active; inactive = no such curve, though single readings can be large or run the other way; also: potency is read from the fitted curve at half-maximal effect; nearly all actives have a fitted effect of over 30% in size
Sfp inh – blocks B. subtilis Sfp PPTase activity. Q9F4F7. Biochemical Sfp PPTase activity, qHTS. Potency, µM, for inactives: largest response in the series, negative = inhibition, hits mostly inhibitors. hit rate 3.5% among 310,000; active = well fitted curve in the direction sought with a large enough effect; inconclusive = small, poorly fitted or top-dose-only effect, or another doubt; inactive = no such curve, though single readings can be large; an effect the other way counts as inactive or inconclusive;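 also: the enzyme is Sfp with the accession as filed and its product quenches rhodamine fluorescence; potency is read from the fitted curve at half-maximal effect; 0% = enzyme reaction without inhibitor and -100% = no enzyme wells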
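Sfp 15 nM + cpd, 15 min RT; start w/ rhodamine-CoA 5 uM, BHQ-2-YbbR 12.5 uM (final); 50 mM Hepes pH 7.6, 10 mM MgCl2, 0.01% NP-40, 0.01% BSA; read 525/598 nm at 0 and 30 min.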
ALDH1A1 block – blocks purified human ALDH1A1 activity; hit rate 7.3% among 220,000; Purified ALDH1A1, NADH fluorescence, propionaldehyde substrate; P00352; Potency, µM (titrated, usually from 75.3 µM), for inactives: at the top dose activity, negative = inhibition, most hits filed as inhibitors; AID 1030;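 also: potency is read from the fitted curve at half-maximal effect; plate controls were no enzyme wells and a reference inhibitor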
Numbers without * were called inactive; ? = inconclusive; · = no result shown; [ ] = another dose, or the depositor's remark. Unless noted, calls follow the shape of the dose curve; as a rule, active = well fitted inhibition curve with a large enough effect (not every such curve was filed as active); inconclusive = small, poorly fitted or top-dose-only effect, or another doubt; inactive = no such curve, though single readings can be large or run the other way. Unless noted, % is scaled to controls: 0 for no effect and ±100 for the full control effect.

SMILES	Coupling enz	KDM4E inh	NPSR antag	GoLoco inh red	Sfp inh	ALDH1A1 block
COc1ccc(N2CCN(C(C)C(=O)N3CCc4ccccc43)CC2)cc1 (configuration not stated)	2.5	·	·	·	0.8%	·
O=C(C1CCC(CNS(=O)(=O)c2ccccc2)CC1)N1CCCCC1 (configuration not stated)	-0.2	·	·	·	8.2%	·
NC(=O)C1CCN(C2=C(NS(=O)(=O)c3ccccc3)C(=O)c3ccccc3C2=O)CC1	-31.3*	0.7%	10.9%[7.67 µM]	6.6%	3.0%	·
O=C1CSC(c2ccc([N+](=O)[O-])cc2)N1c1ccccc1 (configuration not stated)	4.2	·	·	·	10.4%	·
O=C1C(CCCNC(=S)NCc2ccccc2)NC(=S)N1Cc1ccccc1 (configuration not stated)	0.4	-0.3%	-16.5%	1.2%	5.9%	31.6µM*
Cc1ccc(Oc2nc(CN3CCOCC3)nc3sc4c(c23)CCC(C)C4)cc1C (configuration not stated)	-0.8	-2.8%	-54.9%	-7.1%	39.8µM*	?
Cc1ccc(N=Nc2c(C)[nH]n(C(N)=S)c2=O)cc1C	3.3	-0.5%	-12.3%	14.4%	-20.5%	?
CC(=O)Oc1ccc(N2C(=O)C3C(C2=O)C2(C)C=CC3(C)O2)cc1 (configuration not stated)	-2.7	-3.4%	?	-24.2%	7.94µM*	0.631µM*
Cn1c(=O)[nH]c(=O)c2c1nc(Br)n2CCC(=O)c1ccccc1	1.4	2.7%	-9.8%[46.1 µM]	1.7%	-7.4%	3.55µM*
CSc1nc2oc3c(c2c2nncn12)CC(C)(C)SC3	-19.5	?	-24.3%[46.1 µM]	-17.6%	39.8µM*	?
CNc1ccc(-c2nc3ccccc3s2)cc1	-8.6	·	·	·	?	·
CCOC(=O)c1cc2n(c1/N=C/N(C)C)-c1ccccc1C2=O	-35.4*	?	-5.2%[46.1 µM]	25.1µM*	7.94µM*	17.8µM*
Oc1ccc2ccccc2c1C=Nc1ccc(N2CCOCC2)cc1	-14.2	?	-24.5%[46.1 µM]	-112.4%	-26.4%	4.47µM*
CC(C)=CC(=O)OCc1cc([N+](=O)[O-])cc2c1OCOC2	0.1	3.9%	-9.4%	3.4%	1.7%	?
Cc1ccc(NC(=O)CN2C(=O)CC(C)S(=O)(=O)c3ccccc32)cc1 (configuration not stated)	-0.6	·	·	·	2.4%	·
O=C(Nc1ccc2c(c1)nc1n2CCN(Cc2ccccc2)C1)NC1CCCCC1	-36.6*	?	-6.4%[46.1 µM]	20.0%	-0.9%	?
CC(=O)Nc1sc2c(c1C(c1ccncc1)N1CCOCC1)CCCC2 (configuration not stated)	-0.7	-8.3%	1.5%	-13.9%	?	25.1µM*
CCc1cc2cccc(C)c2nc1SCC(=O)c1ccc(NC(C)=O)cc1	-1.2	-11.0%	-22.3%[46.1 µM]	-5.5%	-3.6%	?
O=C(c1cccc(F)c1)N1CCN(C(=O)c2nn3cccnc3c2Cl)CC1	3.9	-9.7%	5.6%[46.1 µM]	9.0%	6.6%	20µM*
CCC(C)NS(=O)(=O)c1cc2c3c(c1)CCC(=O)N3CCC2 (configuration not stated)	0.3	·	·	·	8.9%	·
CN(Cc1ccccc1C#N)S(=O)(=O)c1cccs1	-10.9	·	·	·	-6.0%	·
c1ccc(CCN2CCN(c3ncnc4c3cnn4-c3ccccc3)CC2)cc1	0.0	5.6%	-14.3%[46.1 µM]	-2.0%	1.3%	28.2µM*
COc1ccc2cc1Oc1ccc(cc1)C[C@@H]1c3c(cc(OC)c4c3Oc3cc5c(cc3O4)CCN[C@H]5C2)CCN1C	·	·	·	5.0%[14.2 µM]	·	3.2%[13.5 µM]
Cc1ccc2c(c1)C1CCCC3C1N2CC(=O)N3Cc1ccccc1 (configuration not stated)	-20.3	?	-24.7%[46.1 µM]	37.5%	-5.9%	22.4µM*
N#Cc1c(Sc2ncc(C(F)(F)F)cc2Cl)nsc1C/C=N\OCc1c(F)cccc1Cl	-9.8	-5.6%	10µM*	127.2%	4.5%	?
SMILES	Coupling enz	KDM4E inh	NPSR antag	GoLoco inh red	Sfp inh	ALDH1A1 block
O=C1C=C(Nc2ccccc2)C(=O)c2ccccc21	-19.3	1.5%	56.8%	43.4%	-15.9%	?
NNc1cc(C(=O)O)ccc1Cl	2.5	-7.0%	-22.2%	-4.7%	?	22.4µM*
Cc1nc2c(O)cccc2cc1CO	-37.4*	2.9%	1.8%[7.67 µM]	-4.7%	70.8µM*	·
Cc1ccc(/C=N/n2c(-c3ccco3)n[nH]c2=S)s1	3.2	4.5%	-0.1%	6.6%	?	11.2µM*
CC(C)CC(=O)NC(=S)Nc1ccccc1C(F)(F)F	-0.1	1.1%	-5.6%	2.0%	1.1%	17.8µM*
CCN(CC)C(=O)CSc1nc2ccccc2c(=O)n1CC	1.5	-4.7%	-8.7%[46.1 µM]	1.1%	8.2%	-8.0%

Bioassay records from PubChem.
